# D1 ag – Allosteric Agonists of the Human D1 Dopamine Receptor: qHTS; HEK293 T-REx D1 cells, calcium flux, agonist mode; activation, % at 2 µM; 360,000 compounds, 1% hits; AID 504660, 2011
# Target sequence (P21728 whole entry, looked up): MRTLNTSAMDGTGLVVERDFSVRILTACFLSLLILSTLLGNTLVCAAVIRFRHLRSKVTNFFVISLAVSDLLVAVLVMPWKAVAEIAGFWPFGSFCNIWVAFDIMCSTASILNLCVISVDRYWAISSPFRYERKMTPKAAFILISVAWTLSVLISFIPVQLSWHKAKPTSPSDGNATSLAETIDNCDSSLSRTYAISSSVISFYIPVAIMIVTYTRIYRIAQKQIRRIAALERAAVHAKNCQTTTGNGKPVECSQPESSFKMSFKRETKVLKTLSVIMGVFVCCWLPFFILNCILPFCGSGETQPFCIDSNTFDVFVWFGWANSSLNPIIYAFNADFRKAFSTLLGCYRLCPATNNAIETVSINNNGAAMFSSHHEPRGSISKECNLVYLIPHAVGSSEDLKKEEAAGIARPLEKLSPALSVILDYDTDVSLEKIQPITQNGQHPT
#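 Tetracycline-induced HEK293 TREx D1 cells, force-coupled to calcium signalling, were dye-loaded with a no-wash calcium kit. Compound was pin-added after a 10 s baseline. Fluorescence was read kinetically at 1 cycle/s for 180 s, with calcium rises flagged as agonism.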
# TRHR PAM – qHTS for Small Molecule Agonists and Allosteric Enhancers of Human TRH Receptor: Primary Screen for Enhancers. Thyrotropin-releasing hormone receptor (Homo sapiens), P34981. TRHR cells, fluo-8 calcium fluorescence, EC20 TRH enhancement. enhancement, % at 2 µM. 360,000 compounds, 0.66% hits; in the data active = enhancement above about 30%
#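 TRHR-expressing cells loaded with fluo-8 calcium dye were read kinetically (ex 480/em 530) during compound addition, then stimulated with an EC20 of TRH (10 nM final). Enhancement of the Gq-mediated intracellular calcium response was scored.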
# D1 antagonist – Antagonist of Human D 1 Dopamine Receptor: qHTS; D(1A) dopamine receptor (Homo sapiens), P21728; HEK293 TREx D1 cells, calcium flux, dopamine EC80; active compounds read low; activity change, negative = inhibition, % at 10 µM; 360,000 compounds, 3.2% hits; in the data active = activity change below about -30%
#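 Kinetic fluorescence of a calcium dye serves as the read-out. D1-expressing Hek293 Trex cells, induced overnight at 30 C, are exposed to compound for 180 s before an EC80 dopamine addition, then read 180 s further.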
# TRHR ag – qHTS for Small Molecule Agonists and Allosteric Enhancers of Human TRH Receptor: Primary Screen for Agonists. Thyrotropin-releasing hormone receptor (Homo sapiens), P34981. TRHR cells, calcium flux fluo-8, FDSS agonist mode. activation, % at 2 µM. 360,000 compounds, 0.18% hits. AID 493084, 2011
#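 TRHR-expressing cells loaded with fluo-8 calcium dye; 23 nL library compound pin-transferred, kinetic FDSS fluorescence (Ex 480/Em 530) recorded about 180 s for agonist-induced calcium release, before a 10 nM TRH EC20 addition for potentiator mode.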
# D1 potentiator – Potentiators of Human D1 Dopamine Receptor: qHTS. potentiation, % at 10 µM. HEK293 TREx D1 cells, calcium flux, dopamine EC20 potentiation. D(1A) dopamine receptor (Homo sapiens), P21728. 360,000 compounds, 0.036% hits; in the data active = potentiation above about 30%
# Numbers stand for hits; . = inactive; / = no result given; ! = not active in a repeat. In the library only some 4.6% were active in any assay of this set; here they are far more common. Rule as the data show it, unless noted: active = activation above about 30%; inactive = the rest.
SMILES,D1 ag,TRHR PAM,D1 antagonist,TRHR ag,D1 potentiator
O=C(C1CCN(S(=O)(=O)Cc2ccccc2)CC1)N1CCN(c2ncccn2)CC1,.,.,.,.,.
COc1cc(/C=C2\SC(=Nc3ccc(Cl)c(C(=O)O)c3)NC2=O)c(Br)c(Br)c1O,323.6,92.8,.,211.8,.
O=C(NCc1ccccc1)c1ccc(-c2ccccc2C(F)(F)F)o1,.,.,.,.,.
CCOc1ccc(C2=NC(c3cccs3)=Nc3ccc(C(C)C)cc3N2)cc1,.,.,.,.,.
C=CCOc1ccc(CN(C)c2ccc(S(=O)(=O)N3CCN(C)CC3)cc2[N+](=O)[O-])cc1,.,.,-36,.,.
CSc1sc2ccccc2[n+]1CCCS(=O)(=O)[O-],.,.,.,.,.
COC(=O)c1ccccc1OC(=O)c1cc[n+]([O-])cc1,.,.,.,.,31
CCc1cccc(NC(=O)C(Cc2ccccc2)NS(=O)(=O)c2ccc3c(c2)oc(=O)n3C)c1 (stereo unspecified),31,.,.,.,.
COc1cccc(N2CCN(C(=O)CN3C(=O)COc4ccc(S(=O)(=O)N5CCC(C)CC5)cc43)CC2)c1,.,.,.,.,.
COc1ccc(NC(=O)C2CCCN(c3nnc(C)c4c(C)n(-c5ccccc5)nc34)C2)cc1Cl (stereo unspecified),.,.,.,.,.
COCCN(Cc1cn(C)nc1-c1ccc(Oc2ccccc2)cc1)C(C)C,.,.,.,.,.
CCn1nc(C)cc1C(=O)N1CCCC(C(=O)c2ccccc2SC)C1 (stereo unspecified),.,.,.,.,.
CCCCC(CC)C(=O)NCCc1ccc(S(N)(=O)=O)cc1 (stereo unspecified),.,.,.,.,.
COc1ccc(CNC(=O)COc2ccc(C(=O)c3ccc(F)cc3)cc2)cc1,.,.,-30,.,.
COc1ccc(N2CCN(C(=O)CCc3c(C)nc4cc(-c5ccc(Cl)cc5)nn4c3C)CC2)cc1,.,.,-39,.,.
Cc1ccccc1CSCCNC(=O)CN(c1ccccc1)S(=O)(=O)N(C)C,.,.,.,.,.
Cc1ccc(C(=O)Nc2cnc3ccccc3c2)cc1,.,.,.,.,.
CSc1ccc(Cl)c(C(=O)N(C)CC(=O)Nc2ccc(N3CCOCC3)cc2)c1,.,.,.,.,.
CC(=O)c1cccc(NC(=O)NCc2ccc3c(c2)OCO3)c1,.,.,.,.,.
c1csc(-c2ccc3ccccc3n2)c1,.,.,.,.,.
CCC1(c2ccc(F)cc2)NC(=O)N(CC(=O)Nc2cccnc2Cl)C1=O (stereo unspecified),43,.,.,.,.
COc1ccc(-c2nc(CN3CCC(C(=O)NCCc4ccccc4)CC3)c(C)o2)cc1OC,.,.,.,.,.
CCCCOc1cccc(C(=O)Nc2cccc(-c3nc4ncccc4o3)c2C)c1,.,43,.,.,.
COc1ccc(-c2nn(-c3ccccc3)cc2/C=N/NC(=O)c2cccc(S(=O)(=O)Nc3ccccc3Cl)c2)cc1,.,.,-36,.,.
COc1ccc(C2CC(O)(c3ccccc3)Oc3cc(OC)c(OC)c(OC)c32)cc1 (stereo unspecified),.,.,-36,.,.
SMILES,D1 ag,TRHR PAM,D1 antagonist,TRHR ag,D1 potentiator
CCN(CCO)Cc1csc2ccccc12,.,.,-38.1,.,.
CC1Cc2cc(S(=O)(=O)NCc3ccccc3Cl)ccc2N1C(=O)C1CCC1 (stereo unspecified),.,.,-80,.,.
COc1ccc(CCNC(=O)Cn2cc(S(=O)(=O)Cc3ccccc3Cl)c3ccccc32)cc1OC,.,.,.,.,.
Cc1cc(C)nc(SCC(=O)c2ccc(O)c(O)c2)n1,.,.,.,.,.
C=CCn1c(=O)[nH]c2nc3cc(N=CN(C)C)c(C)cc3nc2c1=O,56.7,.,.,42.7,.
COc1ccc(NC(=O)CC(=O)Nc2ccc(OC)cc2OC)c(OC)c1,.,.,-89,.,.
CC(=O)N1N=C(c2ccc(C)cc2)OC1c1cccnc1 (stereo unspecified),.,.,-32,.,.
O=C1CC(SC2=NCCS2)C(=O)N1c1ccc(Br)cc1 (stereo unspecified),44,.,.,.,.
Cn1c(=O)c(/C=C/c2ccc(F)cc2)nc2ccccc21,.,.,.,.,.
O=C(CN1CCN(C(=O)C2COc3ccccc3O2)CC1)Nc1ccccc1 (stereo unspecified),.,.,-33,.,.
Cc1cc(/C=N/NC(N)=S)c(O)c(/C=N/NC(N)=S)c1,277.5,.,.,147.6,.
Cc1ccc(NC(=O)c2ccccc2NS(=O)(=O)c2ccc(Cl)s2)cc1S(=O)(=O)N1CCOCC1,34,.,-50,.,.
COc1ccc(-c2oc3ncn4nc(-c5ccccc5C)nc4c3c2-c2ccc(OC)cc2)cc1,.,.,.,.,.
CCOc1ccccc1-c1noc(CCCC(=O)Nc2cccc(C(F)(F)F)c2)n1,.,.,.,.,.
CCC(=O)N1CCc2cc(Br)cc(S(=O)(=O)CCC(=O)NCc3ccccc3)c21,.,.,.,.,.
O=C(CN1C(=O)C2C3CCC(C3)C2C1=O)OCC(=O)c1ccc(Br)cc1 (stereo unspecified),.,.,.,.,.
O=C(Nc1ccncc1)c1ccc2ccccc2c1,.,.,-38,.,.
COc1cc(Cn2c(-c3ccc(O)c(OC)c3)nc3ccccc32)ccc1O,.,.,.,.,.
CCOC(=O)c1cccc(NS(=O)(=O)c2ccc3[nH]c4c(c3c2)CCCC4)c1,.,.,.,.,.
COc1cc(CNCc2ccc(OC)cc2OC)cc(OC)c1,.,.,.,.,.
O=c1c2ccccc2n(Cc2ccccc2Cl)c(=O)n1CCc1ccccc1,.,.,.,.,.
CCCCN(c1ccccc1)S(=O)(=O)c1cc2c3c(c1)C(C)C(=O)N3CCC2 (stereo unspecified),.,.,/,.,.
COc1ccc(S(=O)(=O)NC(C)C(=O)Nc2cccc(C(C)=O)c2)cc1 (stereo unspecified),.,.,-42.6,.,.
COc1ccc(-c2cnnn2-c2ccc(NC(=O)c3ccc(S(=O)(=O)N4CCCCC4)cc3)cc2)cc1OC,.,.,-34,.,.
CCC1CN(C(=O)Nc2ccccc2F)c2cc(C)ccc2O1 (stereo unspecified),.,.,.,.,.
SMILES,D1 ag,TRHR PAM,D1 antagonist,TRHR ag,D1 potentiator
CCN(CC)S(=O)(=O)c1ccc2c(c1)N(CC(=O)NCc1ccc(F)cc1)C(=O)CO2,.,.,.,.,.
COc1ccc(C(=O)c2sc3nc(-c4ccc(C)cc4)cc(C(F)(F)F)c3c2N)cc1,90,.,.,.,.
COc1ccc(CCNC(=O)CN(c2ccccc2OC)S(=O)(=O)c2ccc(C)cc2)cc1,37.1!,.,-36.0!,.,.
COc1ccc(C(C)NCCC(c2ccc(OC(C)C)cc2)c2ccccc2OC)cc1 (stereo unspecified),38,.,.,.,.
Cc1nn(CC(=O)Nc2ccc3c(c2)nc(CCN2CCCCC2)n3C)c(=O)c2ccccc12,.,.,.,.,.
Cc1ccc(C)c(C2NC(=O)c3ccccc3N2)c1 (stereo unspecified),.,37.4,.,.,.

# Source: PubChem BioAssay
